Experimental data reported in PubChem BioAssay (Tox21).
Several values for one entry are separate records, joined by “and”; a condition that tells them apart may be missing. Identical values can stand only once. Records with an inconclusive call do not appear. Entries that show only a call come without a potency. Where a structure was tested more than once in an assay, its records may differ in their call. Activity calls are given as the source filed them. Unless noted, calls come from the whole dose curve; as a rule, active = well fitted curve in the direction sought with a large enough effect in the repeat runs; inconclusive = weak or mixed curves; inactive = no such curve, though single readings can be large; an effect the other way counts as inactive or inconclusive.

Legend:
[1] = qHTS assay to identify small molecule agonists of the vitamin D receptor (VDR) signaling pathway - cell viability counter screen (AID 743224); note: nearly all actives have a fitted effect of over 50% in size; note: potency is the fitted concentration of half-maximal effect
Summary of the method: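 VDR-bla cells, 4 h after plating, exposed to compounds for 16 h at 37C; viability then read in the same wells as CellTiter-Glo luminescence after 30 min at room temperature, following the bla FRET read.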

[2] = qHTS assay to identify small molecule antagonists of the vitamin D receptor (VDR) signaling pathway - cell viability counter screen (AID 743225); note: nearly all actives have a fitted effect of over 50% in size; note: potency is the fitted concentration of half-maximal effect
Summary of the method: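 Cells (VDR-UAS-bla HEK 293T) are plated, rested 4 h at 37C, dosed with compound and 3 nM final 1-alpha,25-dihydroxy vitamin D3, and incubated 16 h. Viability is taken from CellTiter-Glo luminescence in the reporter wells.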

[3] = qHTS assay to identify small molecule agonists of the NFkB signaling pathway - cell viability counter screen (AID 1159515; calls by dose curve; note: nearly all actives have a fitted effect of over 55% in size; note: potency is the fitted concentration of half-maximal effect)
Summary of the method: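 NFkB-bla ME-180 cells, 2,000/well, plated overnight at 37 C; compound added for 5 hr at 37 C. Viability read in the same wells as the bla reporter, by CellTiter-Glo luminescence after 30 min at room temperature.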

[4] = qHTS assay to identify small molecule agonists of the endoplasmic reticulum stress response signaling pathway - cell viability counter screen (AID 1159517; calls by dose curve; note: nearly all actives have a fitted effect of over 50% in size; note: potency is the fitted concentration of half-maximal effect)
Summary of the method: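 Cells, HeLa ESRE-bla; density, 1,500/well; dosing, 5 hr at 37 C, 5% CO2; readout, CellTiter-Glo luminescence after 30 min RT.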

[5] = qHTS assay to identify small molecule antagonists of the retinoid-related orphan receptor gamma (ROR-gamma) signaling pathway - cell viability counter screen (AID 1159520); note: nearly all actives have a fitted effect of over 50% in size; note: potency is the fitted concentration of half-maximal effect
Summary of the method: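 Cytotoxicity was read from cellular ATP (CellTiter-Glo luminescence) after 16 hr at 37 C with 1 uM doxycycline induction. The inducer was added 2 hr after compound transfer to Tet-on ROR gamma CHO cells.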

[6] = molecular target: Nuclear receptor ROR-gamma (Homo sapiens) (UniProt P51449); assay: qHTS assay to identify small molecule antagonists of the retinoid-related orphan receptor gamma (ROR-gamma) signaling pathway (AID 1159521; note: nearly all actives have a fitted effect of over 50% in size; note: potency is the fitted concentration of half-maximal effect)
Summary of the method: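 RORγ antagonism is scored from reduced reporter luminescence in Tet-on CHO cells. Induction used 1 uM final doxycycline hyclate for 16 h at 37 C, following a 2 h compound exposure.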

[7] = qHTS assay to identify small molecule agonists of the AP-1 signaling pathway - cell viability counter screen (AID 1159525; calls by dose curve; note: nearly all actives have a fitted effect of over 55% in size; note: potency is the fitted concentration of half-maximal effect)
Summary of the method: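 Luminescent ATP readout (Cell Titer Glo, 30 min RT), normalised to DMSO and tetra n-octyl ammonium bromide controls. Cells were ME-180 AP-1-bla in 0.5% dialyzed FBS Opti-MEM, with a 5 h, 37 °C compound exposure.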

[8] = qHTS assay to identify small molecule agonists of the AP-1 signaling pathway (AID 1159526; calls by dose curve)
[9] = qHTS assay to identify small molecule agonists of the RXR signaling pathway - cell viability counter screen (AID 1159529); note: nearly all actives have a fitted effect of over 50% in size; note: potency is the fitted concentration of half-maximal effect
Summary of the method: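 Cell viability is measured by CellTiter-Glo luminescence, 30 min at room temperature, in wells already read for beta-lactamase. Engineered HEK 293T cells (RXR-alpha-UAS-bla) are dosed 16 hr at 37 C. Tetraoctyl ammonium bromide serves as positive control.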

[10] = qHTS assay to identify small molecule antagonists of the retinoid acid receptor (RAR) signaling pathway - cell viability counter screen (AID 1159551); note: nearly all actives have a fitted effect of over 35% in size; note: potency is the fitted concentration of half-maximal effect
Summary of the method: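 C3RL4 RARE-luciferase cells, 1,000/well, incubated overnight, then dosed with compound plus 1 uM retinol (final). After 6 hr at 37 C, viability read by CellTiter-Glo ATP luminescence following 30 min at room temperature.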

[11] = qHTS assay to identify small molecule antagonists of the retinoic acid receptor (RAR) signaling pathway (AID 1159552; note: nearly all actives have a fitted effect of over 50% in size; note: potency is the fitted concentration of half-maximal effect)
Summary of the method: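 Quantitative HTS in C3RL4 RARE-luciferase reporter cells. Compounds were added with 1 uM (final) retinol; luminescence was read after 6 hr.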

[12] = qHTS assay to identify small molecule agonists of the retinoic acid receptor (RAR) signaling pathway (AID 1159553)
Summary of the method: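 C3RL4 RARE-luciferase cells were seeded at 1,000/well and grown overnight at 37 C, then exposed to compounds for 6 hr at 37 C, 5% CO2. Luciferase reagent was added and luminescence was read after 30 min at room temperature.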

[13] = molecular target: Retinoic acid receptor RXR-alpha (Homo sapiens) (UniProt P19793); assay: qHTS assay to identify small molecule agonists of the RXR signaling pathway (AID 1159527; calls by dose curve; note: nearly all actives have a fitted effect of over 35% in size)
Chain of Retinoic acid receptor RXR-alpha (Homo sapiens) (P19793 whole entry, looked up): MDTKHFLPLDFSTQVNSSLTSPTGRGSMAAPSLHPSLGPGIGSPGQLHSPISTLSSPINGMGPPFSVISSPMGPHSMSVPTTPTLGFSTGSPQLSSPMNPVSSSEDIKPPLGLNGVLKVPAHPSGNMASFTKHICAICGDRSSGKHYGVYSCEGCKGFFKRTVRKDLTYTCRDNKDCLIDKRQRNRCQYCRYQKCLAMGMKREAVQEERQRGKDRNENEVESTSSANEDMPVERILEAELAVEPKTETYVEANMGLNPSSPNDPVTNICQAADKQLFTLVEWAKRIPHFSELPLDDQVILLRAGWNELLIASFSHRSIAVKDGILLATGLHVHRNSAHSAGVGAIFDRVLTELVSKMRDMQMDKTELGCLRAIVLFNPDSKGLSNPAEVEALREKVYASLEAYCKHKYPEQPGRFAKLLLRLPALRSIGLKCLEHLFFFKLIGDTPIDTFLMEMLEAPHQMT
Summary of the method: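 qHTS of the Tox21 10K library in GeneBLAzer RXR-alpha HEK 293T cells carrying a beta-lactamase reporter […]; 16 hr treatment, 9-cis retinoic acid as agonist control, FRET read-out.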

| SMILES | Potency [1] | Potency [2] | Potency [3] | Potency [4] | Potency [5] | Potency [6] | Potency [7] | Potency [8] | Potency [9] | Potency [10] | Potency [11] | Potency [12] | Potency [13] |
| --- | --- | --- | --- | --- | --- | --- | --- | --- | --- | --- | --- | --- | --- |
| C=CCN1C[C@H](C)N([C@H](c2ccc(C(=O)N(CC)CC)cc2)c2cccc(OC)c2)C[C@H]1C | inactive | inactive | inactive | inactive | inactive | inactive | inactive | inactive | inactive | inactive | inactive | inactive | – |
| Cc1ncc(C[n+]2csc(CCO)c2C)c(N)n1 | inactive | inactive | inactive | inactive | – | inactive | inactive | inactive | inactive | inactive | inactive | inactive | – |
| O=C1c2ccccc2C(=O)N1SC(Cl)(Cl)Cl | 19.2 µM (active) and 6.92 µM (active) | 34.2 µM (active) | inactive | inactive | 30.2 µM (active) and 21.7 µM (active) | 6.03 µM (active) and 7.7 µM (active) | inactive | – | inactive | 53.7 µM (active) and 30.6 µM (active) | 17 µM (active) and 15.4 µM (active) | – | – |
| CCOP(=O)(SC(C)CC)N1CCSC1=O (centres undefined) | inactive | inactive | inactive | inactive | inactive | inactive | inactive | inactive | inactive | inactive | inactive | inactive | – |
| [Cl-].[Cl-].[Hg+2] | 773 nM (active) and 1.1 µM (active) | 1.22 µM (active) and 3.47 µM (active) | 3.45 µM (active) and 49 µM (active) | 48.8 µM (active) | 48.3 µM (active) and 1.09 µM (active) | – | 4.88 µM (active) and 4.36 µM (active) | – | 3.08 µM (active) and 3.09 µM (active) | 27.2 µM (active) and 6.11 µM (active) | – | – | – |
| O=[N+]([O-])/C=C/c1ccccc1 | 49 µM (active) | 49.8 µM (active) and inactive | 44.4 µM (active) and 54.9 µM (active) | inactive | 11 µM (active) and 13.7 µM (active) | 5.54 µM (active) and 9.69 µM (active) | inactive | – | – | – | – | – | – |
| CCCCCCCCP(=O)(O)O | inactive | inactive | inactive | inactive | – | inactive | inactive | inactive | inactive | inactive | inactive | inactive | inactive |
| CC1(C)[C@H](C(=O)O[C@H](C#N)c2cccc(Oc3ccccc3)c2)[C@@H]1C=C(Br)Br | inactive | inactive | inactive | inactive | inactive | inactive | inactive | – | inactive | inactive | – | – | inactive |
| COP(=O)(OC)OC(Br)C(Cl)(Cl)Br (centres undefined) | – | inactive | inactive | inactive | 24.3 µM (active) | 27.3 µM (active) | inactive | – | inactive | inactive | – | – | inactive |
| Cc1nc2ccccc2c(=O)n1-c1ccccc1Cl | inactive | inactive | inactive | inactive | inactive | inactive | inactive | inactive | inactive | inactive | inactive | inactive | – |
| CCCN(CCC)c1c([N+](=O)[O-])cc(C(C)C)cc1[N+](=O)[O-] | inactive | inactive | inactive | inactive | inactive | inactive | inactive | inactive | inactive | inactive | inactive | inactive | – |
| O=P(OCC(Br)CBr)(OCC(Br)CBr)OCC(Br)CBr (centres undefined) | – | – | inactive | inactive | inactive | – | inactive | inactive | inactive | inactive | inactive | inactive | – |
| C[C@]12C=CC3=C4CCC(=O)C=C4CC[C@H]3[C@@H]1CC[C@@H]2O | inactive | inactive | inactive | inactive | – | inactive | inactive | inactive | inactive | inactive | – | – | – |
| CCCCNC(=O)OCC#CI | 48.7 µM (active) and 43.6 µM (active) | inactive | inactive | inactive | 54.2 µM (active) and 17.2 µM (active) | 24.2 µM (active) | 54.7 µM (active) | – | – | 68.2 µM (active) | 43.1 µM (active) and 54.5 µM (active) | – | – |
| CCCN(CCOc1c(Cl)cc(Cl)cc1Cl)C(=O)n1ccnc1 | inactive | inactive | inactive | inactive | inactive | – | inactive | inactive | inactive | inactive | inactive | inactive | – |
| NC(=S)c1c(Cl)cccc1Cl | inactive | – | inactive | inactive | – | inactive | inactive | inactive | inactive | inactive | inactive | inactive | – |
| O=C(NC(=O)c1cc(F)c(F)cc1Cl)Nc1cc(F)ccc1N1CCC(C(=O)O)CC1 | inactive | inactive | inactive | inactive | – | inactive | inactive | inactive | inactive | inactive | inactive | inactive | – |
| Cc1ccc(N)c(C)c1 | inactive | inactive | inactive | inactive | inactive | – | inactive | inactive | inactive | inactive | – | – | inactive |
